Results: the supplement of paper PMC7411054

What was measured:
Conditions in all cases: treatment time: 24 h
[1] = test system: A549-ACTB-RAB5A; assay: lowest phenotypically active concentration; higher = less potent
Method in brief: (§1)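 Cells from fifteen gene-edited reporter lines (A549, HepG2 and WPMY1) were treated for 24 h at 0.3, 1, 3 or 9 µM and imaged live, four wells per condition. Features were normalised per well to solvent control wells. A condition deviated if ≥3 of 4 wells passed the 95th percentile of control Euclidean distances and was reproducible if its median replicate Pearson correlation beat the 95th percentile of non-replicates; phenotypic activity needed both.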

[2] = test system: A549-CANX-COX4; assay: as above
Method in brief: as §1

[3] = test system: A549-GM130-SQSTM1; assay: as above
Method in brief: as §1

[4] = test system: A549-TP53BP1-CLTA; assay: as above
Method in brief: as §1

[5] = test system: A549-TUBA1B-RELA; assay: as above
Method in brief: as §1

[6] = test system: A549-ACTB-RAB5A; assay: phenotypically active (imaging signature differs from DMSO and reproducible) at any of 0.3-9 uM (binary (1 = active, 0 = inactive)); higher = active
Method in brief: as §1

[7] = test system: A549-CANX-COX4; assay: as above
Method in brief: as §1

[8] = test system: A549-GM130-SQSTM1; assay: as above
Method in brief: as §1

[9] = test system: A549-TP53BP1-CLTA; assay: as above
Method in brief: as §1

[10] = test system: A549-TUBA1B-RELA; assay: as above
Method in brief: as §1

[11] = test system: HepG2-ACTB-RAB5A; assay: as above
Method in brief: as §1

[12] = test system: HepG2-CANX-COX4; assay: as above
Method in brief: as §1

[13] = test system: HepG2-GM130-SQSTM1; assay: as above
Method in brief: as §1

[14] = test system: HepG2-TP53BP1-CLTA; assay: as above
Method in brief: as §1

[15] = test system: HepG2-TUBA1B-RELA; assay: as above
Method in brief: as §1

[16] = test system: WPMY1-ACTB-RAB5A; assay: as above
Method in brief: as §1

[17] = test system: WPMY1-CANX-COX4; assay: as above
Method in brief: as §1

[18] = test system: WPMY1-GM130-SQSTM1; assay: as above
Method in brief: as §1

[19] = test system: WPMY1-TP53BP1-CLTA; assay: as above
Method in brief: as §1

[20] = test system: WPMY1-TUBA1B-RELA; assay: as above
Method in brief: as §1

CN1CCN(c2ccc(OC(F)(F)F)c(Nc3ncc4c(n3)-c3c(c(C(N)=O)nn3CCO)CC4)c2)CC1
active: phenotypically active [6] 1 | phenotypically active [7] 1 | phenotypically active [8] 1 | phenotypically active [9] 1 | phenotypically active [10] 1 | phenotypically active [11] 1 | phenotypically active [12] 1 | phenotypically active [13] 1 | phenotypically active [14] 1 | phenotypically active [15] 1 | phenotypically active [16] 1 | phenotypically active [17] 1 | phenotypically active [18] 1 | phenotypically active [19] 1 | phenotypically active [20] 1
≤ 0.3 µM: lowest phenotypically active concentration [1] | lowest phenotypically active concentration [2] | lowest phenotypically active concentration [3] | lowest phenotypically active concentration [4] | lowest phenotypically active concentration [5]

Clc1ccc(N/N=C(\c2ccccc2)c2ccccn2)nc1
1 µM: lowest phenotypically active concentration [1]
≤ 0.3 µM: lowest phenotypically active concentration [3] | lowest phenotypically active concentration [5]
3 µM: lowest phenotypically active concentration [2] | lowest phenotypically active concentration [4]
active: phenotypically active [6] 1 | phenotypically active [7] 1 | phenotypically active [8] 1 | phenotypically active [9] 1 | phenotypically active [10] 1 | phenotypically active [11] 1 | phenotypically active [12] 1 | phenotypically active [13] 1 | phenotypically active [14] 1 | phenotypically active [15] 1 | phenotypically active [16] 1 | phenotypically active [17] 1 | phenotypically active [18] 1 | phenotypically active [19] 1 | phenotypically active [20] 1

O=C(O)c1ccc(Nc2ncc3c(n2)-c2ccc(Cl)cc2C(c2c(F)cccc2F)=NC3)cc1
≤ 0.3 µM: lowest phenotypically active concentration [1] | lowest phenotypically active concentration [2] | lowest phenotypically active concentration [3] | lowest phenotypically active concentration [4] | lowest phenotypically active concentration [5]
active: phenotypically active [6] 1 | phenotypically active [7] 1 | phenotypically active [8] 1 | phenotypically active [9] 1 | phenotypically active [10] 1 | phenotypically active [11] 1 | phenotypically active [12] 1 | phenotypically active [13] 1 | phenotypically active [14] 1 | phenotypically active [15] 1 | phenotypically active [16] 1 | phenotypically active [17] 1 | phenotypically active [18] 1 | phenotypically active [19] 1 | phenotypically active [20] 1

CCCCc1oc2ccccc2c1C(=O)c1cc(I)c(OCCN(CC)CC)c(I)c1 [amiodarone]
3 µM: lowest phenotypically active concentration [1] | lowest phenotypically active concentration [5]
9 µM: lowest phenotypically active concentration [2] | lowest phenotypically active concentration [3] | lowest phenotypically active concentration [4]
active: phenotypically active [6] 1 | phenotypically active [7] 1 | phenotypically active [8] 1 | phenotypically active [9] 1 | phenotypically active [10] 1 | phenotypically active [11] 1 | phenotypically active [12] 1 | phenotypically active [13] 1 | phenotypically active [14] 1 | phenotypically active [15] 1 | phenotypically active [16] 1 | phenotypically active [17] 1 | phenotypically active [18] 1 | phenotypically active [19] 1 | phenotypically active [20] 1

CC(=O)Nc1ccc(C(=O)Nc2ccccc2N)cc1
active: phenotypically active [6] 1 | phenotypically active [7] 1 | phenotypically active [8] 1 | phenotypically active [9] 1 | phenotypically active [10] 1 | phenotypically active [11] 1 | phenotypically active [12] 1 | phenotypically active [13] 1 | phenotypically active [14] 1 | phenotypically active [15] 1 | phenotypically active [16] 1 | phenotypically active [17] 1 | phenotypically active [18] 1 | phenotypically active [19] 1 | phenotypically active [20] 1
1 µM: lowest phenotypically active concentration [1] | lowest phenotypically active concentration [2] | lowest phenotypically active concentration [3] | lowest phenotypically active concentration [5]
3 µM: lowest phenotypically active concentration [4]

Cc1ncc(-c2ccnc(Nc3ccc(S(C)(=O)=O)cc3)n2)n1C(C)C
≤ 0.3 µM: lowest phenotypically active concentration [1] | lowest phenotypically active concentration [2] | lowest phenotypically active concentration [3] | lowest phenotypically active concentration [4] | lowest phenotypically active concentration [5]
active: phenotypically active [6] 1 | phenotypically active [7] 1 | phenotypically active [8] 1 | phenotypically active [9] 1 | phenotypically active [10] 1 | phenotypically active [11] 1 | phenotypically active [12] 1 | phenotypically active [13] 1 | phenotypically active [14] 1 | phenotypically active [15] 1 | phenotypically active [16] 1 | phenotypically active [17] 1 | phenotypically active [18] 1 | phenotypically active [19] 1 | phenotypically active [20] 1

COc1c(C)cnc(Cn2cnc3c(Cl)nc(N)nc32)c1C
active: phenotypically active [6] 1 | phenotypically active [7] 1 | phenotypically active [8] 1 | phenotypically active [9] 1 | phenotypically active [10] 1 | phenotypically active [11] 1 | phenotypically active [12] 1 | phenotypically active [13] 1 | phenotypically active [14] 1 | phenotypically active [15] 1 | phenotypically active [16] 1 | phenotypically active [17] 1 | phenotypically active [18] 1 | phenotypically active [19] 1 | phenotypically active [20] 1
≤ 0.3 µM: lowest phenotypically active concentration [1] | lowest phenotypically active concentration [2] | lowest phenotypically active concentration [3] | lowest phenotypically active concentration [4] | lowest phenotypically active concentration [5]

C=CC(=O)N1CCC[C@@H](n2nc(-c3cccc(C(=O)Nc4ccc(C(C)C)c(C)c4)c3)c3c(N)ncnc32)C1
1 µM: lowest phenotypically active concentration [5]
3 µM: lowest phenotypically active concentration [1] | lowest phenotypically active concentration [2] | lowest phenotypically active concentration [3] | lowest phenotypically active concentration [4]
active: phenotypically active [6] 1 | phenotypically active [7] 1 | phenotypically active [8] 1 | phenotypically active [9] 1 | phenotypically active [10] 1 | phenotypically active [11] 1 | phenotypically active [12] 1 | phenotypically active [13] 1 | phenotypically active [14] 1 | phenotypically active [15] 1 | phenotypically active [16] 1 | phenotypically active [17] 1 | phenotypically active [18] 1 | phenotypically active [19] 1 | phenotypically active [20] 1

O=C(NCCCNc1nc(Nc2cccc(NC(=O)N3CCCC3)c2)ncc1I)c1cccs1
1 µM: lowest phenotypically active concentration [1]
active: phenotypically active [6] 1 | phenotypically active [7] 1 | phenotypically active [8] 1 | phenotypically active [9] 1 | phenotypically active [10] 1 | phenotypically active [11] 1 | phenotypically active [12] 1 | phenotypically active [13] 1 | phenotypically active [14] 1 | phenotypically active [15] 1 | phenotypically active [16] 1 | phenotypically active [17] 1 | phenotypically active [18] 1 | phenotypically active [19] 1 | phenotypically active [20] 1
3 µM: lowest phenotypically active concentration [2] | lowest phenotypically active concentration [3] | lowest phenotypically active concentration [4] | lowest phenotypically active concentration [5]

CC(C)(C)Nc1nc(Nc2ccc(C(N)=O)cc2)cc(N)c1C#N
active: phenotypically active [6] 1 | phenotypically active [7] 1 | phenotypically active [8] 1 | phenotypically active [9] 1 | phenotypically active [10] 1 | phenotypically active [11] 1 | phenotypically active [12] 1 | phenotypically active [13] 1 | phenotypically active [14] 1 | phenotypically active [15] 1 | phenotypically active [16] 1 | phenotypically active [17] 1 | phenotypically active [18] 1 | phenotypically active [19] 1 | phenotypically active [20] 1
3 µM: lowest phenotypically active concentration [1] | lowest phenotypically active concentration [2] | lowest phenotypically active concentration [3] | lowest phenotypically active concentration [4] | lowest phenotypically active concentration [5]

Cc1ccc(C(=O)N(CCCN)[C@@H](c2nc3cc(Cl)ccc3c(=O)n2Cc2ccccc2)C(C)C)cc1 [Ispinesib]
≤ 0.3 µM: lowest phenotypically active concentration [1] | lowest phenotypically active concentration [2] | lowest phenotypically active concentration [3] | lowest phenotypically active concentration [4] | lowest phenotypically active concentration [5]
active: phenotypically active [6] 1 | phenotypically active [7] 1 | phenotypically active [8] 1 | phenotypically active [9] 1 | phenotypically active [10] 1 | phenotypically active [11] 1 | phenotypically active [12] 1 | phenotypically active [13] 1 | phenotypically active [14] 1 | phenotypically active [15] 1 | phenotypically active [16] 1 | phenotypically active [17] 1 | phenotypically active [18] 1 | phenotypically active [19] 1 | phenotypically active [20] 1
